From PubChem
CHRM1 agonist: activates human CHRM1 receptor; activation, % at 3 µM; P11229; 0.33% of 360,000 active; CHO-K1 hM1, Fluo-8 calcium fluorescence, agonist mode; 0% DMSO, 100% acetylcholine EC100; AID 588814;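 active means activation above the run's mean compound activation plus 3 SD, cut at about 16% in these data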;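 further: peak over basal fluorescence ratio within a 140 s kinetic read after compound addition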
Target sequence (P11229 whole entry, looked up): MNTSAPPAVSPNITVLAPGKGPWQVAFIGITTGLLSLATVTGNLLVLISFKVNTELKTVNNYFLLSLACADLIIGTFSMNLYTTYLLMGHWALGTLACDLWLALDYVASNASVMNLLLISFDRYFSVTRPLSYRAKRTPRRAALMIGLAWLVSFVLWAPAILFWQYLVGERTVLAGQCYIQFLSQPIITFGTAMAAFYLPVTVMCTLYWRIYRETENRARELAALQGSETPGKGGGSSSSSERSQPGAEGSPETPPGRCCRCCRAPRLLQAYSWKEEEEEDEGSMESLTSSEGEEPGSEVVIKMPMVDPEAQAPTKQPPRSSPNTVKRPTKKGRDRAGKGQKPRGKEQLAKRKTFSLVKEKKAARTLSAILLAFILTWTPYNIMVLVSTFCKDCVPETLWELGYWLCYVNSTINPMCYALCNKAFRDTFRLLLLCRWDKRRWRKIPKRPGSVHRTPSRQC
M1 PAM parental: counter-screen for M1 PAMs: effect in parental CHO-K1 cells. ATP EC20, Fluo-8 calcium fluorescence; 0% at ATP EC20, 100% at ATP max. 0.02% of 360,000 active. activation, % at 3 µM;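 active means activation above the run cutoff, the mean activation of all test compounds plus 3 SD, cut at about 40% in these data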;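 further: peak over basal fluorescence ratio in a 140 s read after ATP addition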
M1 antag: human CHRM1 antagonism. CHO-K1 hM1, Fluo-8 calcium fluorescence, ACh EC80 antagonist. inhibition, % at 3 µM. 1.3% of 360,000 active;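 active means percent inhibition above its own plate's cutoff, namely the mean of that plate's compound wells plus 3 SD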;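 further: peak over basal fluorescence ratio during 140 s after agonist addition; 0% = ACh EC80 plus DMSO and 100% = DMSO alone without agonist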
CHRM1 PAM: potentiates human M1 receptor response to acetylcholine; CHO-K1 hM1, Fluo-8 calcium fluorescence, ACh EC20; 0% = ACh EC20, 100% = maximal ACh; P11229; AID 588819; activation, % at 3 µM; 0.088% of 360,000 active; in the data active means activation above about 19%, passing the limit was not always enough
M1 ag parental: nonselective activator or artifact in parental CHO-K1 cells; activation, % at 3 µM; Fluo-8 calcium fluorescence; scaled to maximal ATP response, vehicle zero; 0.48% of 360,000 active; AID 602248; in the data active means activation above about 15%;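 further: untransfected CHO-K1 host cells lacking M1 receptor as counterscreen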
CHO-K1 Ca antag: nonselective inhibitor or artifact in parental CHO-K1 cells | ATP-induced calcium, Fluo-8 fluorescence | inhibition, % at 3 µM | 0.6% of 360,000 active;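 active means inhibition above a per-plate cutoff, the plate's mean sample inhibition plus 3 SD, cut at about 24% in these data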;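 further: 0% = DMSO plus EC80 ATP and 100% = DMSO alone without ATP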
An asterisk follows results filed as active. This is a sample that favours compounds with a hit; in the whole collection about 2.3% have one here.

How did C[n+]1c(-c2ccccc2)cc(-c2ccc(Cl)cc2)cc1-c1ccccc1 do in these assays?
CHRM1 agonist: -14; M1 PAM parental: -14; M1 antag: -12; CHRM1 PAM: 10; M1 ag parental: -1; CHO-K1 Ca antag: 16

Results for Cc1ccc(-c2cc(-c3ccccc3)cc(-c3ccccc3)[n+]2-c2ccc(C(=O)O)cc2)cc1 ?
CHRM1 agonist: 0; M1 PAM parental: -1; M1 antag: -7; CHRM1 PAM: 15; M1 ag parental: 0; CHO-K1 Ca antag: -14

How did CCOC(=O)c1cccc(-[n+]2c(-c3ccccc3)cc(-c3ccccc3)cc2-c2ccccc2)c1 do in these assays?
CHRM1 agonist: -13; M1 PAM parental: -2; M1 antag: 30; CHRM1 PAM: -22; M1 ag parental: 0; CHO-K1 Ca antag: -17

Results for Clc1ccc(CNC2CN3CCC2CC3)cc1 (stereo not drawn) ?
CHRM1 agonist: -8; M1 PAM parental: 20; M1 antag: -11; CHRM1 PAM: 0; M1 ag parental: 0; CHO-K1 Ca antag: -10

Results for CC(C)(C)N1CC(C(=O)c2ccccc2)C1c1ccccc1 (stereo not drawn) ?
CHRM1 agonist: -9; M1 PAM parental: 13; M1 antag: 5; CHRM1 PAM: -10; M1 ag parental: 0; CHO-K1 Ca antag: -14

What do the screens show for `CCOC(=O)C(O)(c1ccc(NC(=S)NC(=O)c2ccc(Cl)cc2Cl)c(C)c1)C(F)(F)F` (stereo not drawn)?
CHRM1 agonist: 22*; M1 PAM parental: -2; M1 antag: 49*; CHRM1 PAM: -12; M1 ag parental: 14; CHO-K1 Ca antag: 20

How did CSc1ccc(C(=O)C2CCCN(Cc3cccnc3)C2)cc1 (stereo not drawn) do in these assays?
CHRM1 agonist: -13; M1 PAM parental: 11; M1 antag: 34*; CHRM1 PAM: -33; M1 ag parental: 5; CHO-K1 Ca antag: -3

What do the screens show for `Cn1c(=O)n(CC(=O)N2CCC3(CC2)OCCO3)c(=O)c2ccccc21`?
CHRM1 agonist: 3; M1 PAM parental: 18; M1 antag: -64; CHRM1 PAM: 25*; M1 ag parental: 0; CHO-K1 Ca antag: -19

How did CN(C)c1ccc(-[n+]2c(-c3ccccc3)cc(-c3ccccc3)cc2-c2ccccc2)cc1 do in these assays?
CHRM1 agonist: -11; M1 PAM parental: 4; M1 antag: 56*; CHRM1 PAM: -33; M1 ag parental: 8; CHO-K1 Ca antag: 23

What do the screens show for `COc1ccc(C(=O)C2CCCN(Cc3ccsc3)C2)cc1OC` (stereo not drawn)?
CHRM1 agonist: -10; M1 PAM parental: 17; M1 antag: 21; CHRM1 PAM: -25; M1 ag parental: 0; CHO-K1 Ca antag: -3

Results for COC(=O)C1=C(c2ccc(C(C)=O)cc2)C[C@@H]2CC[C@H]1N2C(=O)NC1Cc2ccccc2C1 ?
CHRM1 agonist: -11; M1 PAM parental: 8; M1 antag: -2; CHRM1 PAM: 5; M1 ag parental: 0; CHO-K1 Ca antag: -8

How did CS(=O)(=O)c1ccc(C2=C(CNC(=O)c3nccs3)[C@H]3CC[C@@H](C2)N3Cc2ccco2)cc1 do in these assays?
CHRM1 agonist: -11; M1 PAM parental: -14; M1 antag: 16; CHRM1 PAM: -13; M1 ag parental: 1; CHO-K1 Ca antag: 6

What do the screens show for `CC(C)C1C(C#N)=C(N)Oc2c1c(=O)oc1ccccc21` (stereo not drawn)?
CHRM1 agonist: -1; M1 PAM parental: 3; M1 antag: -5; CHRM1 PAM: 2; M1 ag parental: 0; CHO-K1 Ca antag: -9

Results for COC(=O)C1=C(c2ccccc2)C[C@@H]2CC[C@H]1N2C(=O)NCc1ccccc1 ?
CHRM1 agonist: -10; M1 PAM parental: -6; M1 antag: -12; CHRM1 PAM: 9; M1 ag parental: 0; CHO-K1 Ca antag: -6

Results for c1ccc(-c2cc(-c3ccccc3)[n+](-c3ccccc3)c(-c3ccccc3)c2)cc1 ?
CHRM1 agonist: 2; M1 PAM parental: -11; M1 antag: 43*; CHRM1 PAM: -17; M1 ag parental: 11; CHO-K1 Ca antag: 20

Results for O=C1C=C2c3ccccc3CC(C(=O)O)C2CC1 (stereo not drawn) ?
CHRM1 agonist: 5; M1 PAM parental: 8; M1 antag: 6; CHRM1 PAM: -2; M1 ag parental: 0; CHO-K1 Ca antag: 0

What do the screens show for `CCN(CC)CCCOC(=O)C(OC(C)C)(c1ccccc1)c1ccccc1`?
CHRM1 agonist: -10; M1 PAM parental: 18; M1 antag: 102*; CHRM1 PAM: -32; M1 ag parental: 4; CHO-K1 Ca antag: -5

What do the screens show for `Cc1ccccc1C(O)(Cc1ccccc1)C1CN2CCC1CC2` (stereo not drawn)?
CHRM1 agonist: -6; M1 PAM parental: 20; M1 antag: 98*; CHRM1 PAM: -26; M1 ag parental: 1; CHO-K1 Ca antag: -9

What do the screens show for `O=[N+]([O-])c1cc(Cl)c(O)c(-[n+]2c(-c3ccccc3)cc(-c3ccccc3)cc2-c2ccccc2)c1`?
CHRM1 agonist: 1; M1 PAM parental: 8; M1 antag: -12; CHRM1 PAM: 7; M1 ag parental: 0; CHO-K1 Ca antag: -4

What do the screens show for `CCCC[N+]12CCC(CC1)C(C(O)(c1ccccc1)c1ccccc1)C2` (stereo not drawn)?
CHRM1 agonist: -7; M1 PAM parental: -18; M1 antag: 32; CHRM1 PAM: -18; M1 ag parental: 0; CHO-K1 Ca antag: 14

How did CCCCCc1nc2c(c(=O)c3ccccc3n2C)c(=O)n1C1CCCCCC1 do in these assays?
CHRM1 agonist: 7; M1 PAM parental: 24; M1 antag: 1; CHRM1 PAM: -10; M1 ag parental: 21*; CHO-K1 Ca antag: -10

Results for Clc1ccc2c(c1)C(c1ccccc1Cl)=NCc1nnc(N3CCN(CCOc4ccccc4)CC3)n1-2 ?
CHRM1 agonist: 1; M1 PAM parental: 64*; M1 antag: -1; CHRM1 PAM: 10; M1 ag parental: 11; CHO-K1 Ca antag: -15

What do the screens show for `CN1CN(c2ccccc2)C2(CCN(CCCSc3ccccc3NC(=O)/C=C/c3ccccc3)CC2)C1=O`?
CHRM1 agonist: 47*; M1 PAM parental: -26; M1 antag: 55*; CHRM1 PAM: -34; M1 ag parental: 62*; CHO-K1 Ca antag: 35*

How did Cc1nc2cc(-c3ccccc3)nn2c(C)c1CCC(=O)N1CCC2(CC1)OCCO2 do in these assays?
CHRM1 agonist: -1; M1 PAM parental: -7; M1 antag: 3; CHRM1 PAM: 2; M1 ag parental: 0; CHO-K1 Ca antag: 24*

Results for CC(=O)Nc1cccc([As](=O)(c2cccc(NC(C)=O)c2)c2cccc(NC(C)=O)c2)c1 ?
CHRM1 agonist: 0; M1 PAM parental: 1; M1 antag: -17; CHRM1 PAM: 15; M1 ag parental: 0; CHO-K1 Ca antag: -12

How did Cc1c(-c2cccc(Cl)c2)nc2ccccc2c1C(=O)N1CCC2(CC1)OCCO2 do in these assays?
CHRM1 agonist: -2; M1 PAM parental: 7; M1 antag: 12; CHRM1 PAM: -6; M1 ag parental: 5; CHO-K1 Ca antag: 3

What do the screens show for `Cc1ccc2c(c1)C1CN(C)CCC1N2C(=O)c1cccs1` (stereo not drawn)?
CHRM1 agonist: -7; M1 PAM parental: 17; M1 antag: -13; CHRM1 PAM: 5; M1 ag parental: 1; CHO-K1 Ca antag: -2
